Measured values taken from PubChem BioAssay (Tox21).
Some compounds were tested as several samples or in several runs, with calls that do not always agree. Activity calls are given as the source filed them. Calls come from the whole dose curve.

These compounds were tested against Muscarinic acetylcholine receptor M1 (Homo sapiens) (UniProt P11229) (assay: Cholinergic receptor muscarinic 1 (CHRM1) small molecule agonists, cell-based qHTS assay (AID 1963589; note: nearly all actives have a fitted effect of over 35% in size)). Conditions: CHRM1-CHO cells, agonist mode, calcium flux fluorescence; series mostly up to 76.8 µM; activation: at the top concentration.
Text: National Center for Advancing Translational Sciences [NCATS]
Division of Preclinical Innovation [DPI]
U.S. Environmental Protection Agency [EPA]
National Institutes of Environmental Health Sciences [NIEHS]
National Toxicology Program [NTP]
U.S. Food and Drug Administration [FDA]
The CHRM1 is a muscarinic receptor. This receptor plays a crucial role in learning and memory processes and has long been identified as a promising therapeutic target for the improvement of cognitive decline in Alzheimer's disease (AD). The CHRM1-CHO cell line stably expressing human muscarinic acetylcholine receptor M1 (CHRM1) can be used for screening agonists and antagonists of interactions between CHRM1 and its ligands. The CHRM1-CHO Calcium Flux Assay is a homogeneous fluorescence-based assay for detecting the intracellular calcium level using FDSS kinetic plate reader system.
CHRM1-CHO cells were dispensed at 1000 cells/3uL/well in 1536-well black-clear bottom plates using a Multidrop Dispenser. After the assay plates were incubated at a 37 C/5% CO2 incubator for 18 h, 3 uL of Dye Loading Buffer was transferred to the assay plate by a Flying Reagent Dispenser. The assay plates were incubated at 37 C for 1h. For agonist mode, 23 nL of compounds dissolved in DMSO, positive controls or DMSO only was transferred to the assay plate by a pin tool. […] Each test compound was measured at 15 concentrations in three independent runs.
% is set by controls: 0 for no effect and ±100 for the full control effect; potency is the fitted concentration of half-maximal effect.

Chain of Muscarinic acetylcholine receptor M1 (Homo sapiens) (P11229 whole entry, looked up): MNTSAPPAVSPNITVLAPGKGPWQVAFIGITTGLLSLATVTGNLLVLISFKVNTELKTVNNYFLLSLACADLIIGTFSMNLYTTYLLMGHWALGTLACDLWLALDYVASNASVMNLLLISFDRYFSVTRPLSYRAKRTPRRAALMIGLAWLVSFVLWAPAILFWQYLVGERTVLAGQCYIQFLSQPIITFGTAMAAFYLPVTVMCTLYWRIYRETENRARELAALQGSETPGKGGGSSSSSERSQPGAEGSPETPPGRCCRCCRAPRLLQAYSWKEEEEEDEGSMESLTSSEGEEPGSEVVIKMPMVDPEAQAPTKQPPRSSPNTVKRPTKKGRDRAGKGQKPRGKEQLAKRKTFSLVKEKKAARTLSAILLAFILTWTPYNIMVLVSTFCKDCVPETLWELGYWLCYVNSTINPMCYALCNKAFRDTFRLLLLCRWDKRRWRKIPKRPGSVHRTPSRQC

SMILES	activation	Potency
ClCc1ccccc1CCl	-0.219% (inactive)	
C=CCBr	3.27% (inactive)	
CCC/C=N/O		inactive
CN(C)CCO		inactive
c1ccc(NNc2ccccc2)cc1		inactive
OCCSCSCCO	0.198% (inactive)	
OCC(Cl)CCl (stereo not given)	-0.592% (inactive)	
CN(C)C(=S)S		inactive
CCOC(=O)CP(=O)(OCC)OCC	-0.0495% (inactive)	
CC(C)COC(=O)c1ccccc1C(=O)OCC(C)C		inactive
Clc1ccc(Cl)cc1		inactive
CCCCCCCCCCCCn1cc[n+](C)c1		inactive
COC(=O)Nc1nc2ccccc2[nH]1		inactive
O=NN1CCOCC1		inactive
CC(C)OC(=O)Nc1cccc(Cl)c1	0.191% (inactive)	
O=Cc1cccc(Oc2ccccc2)c1	1.6% (inactive)	
ClCC1CO1 (stereo not given)	-0.0038% (inactive)	
COCCl		50.9 µM (active) and inactive
Oc1ccc(Cl)cc1Cc1ccccc1		inactive
COc1cccc(C=O)c1	0.088% (inactive)	

SMILES	activation	Potency
O=C(NCO)NCO	-0.0092% (inactive)	
Oc1ccccc1-c1ccccc1		inactive
N#CCCO	-0.39% (inactive)	
CCNc1nc(NC(C)C)nc(OC)n1	-0.039% (inactive)	
CCCCCC[n+]1ccccc1		inactive
N#Cc1ccccc1N	0.306% (inactive)	
OCCOc1ccccc1		inactive
ClC1=C(Cl)[C@]2(Cl)[C@@H]3[C@@H](Cl)[C@@H](Cl)C[C@@H]3[C@@]1(Cl)C2(Cl)Cl	0.243% (inactive)	
COCCC#N	-0.0025% (inactive)	
CC(=[OH+])/C=C(/C)[O-].CC(=[OH+])/C=C(\C)[O-].CC(=[OH+])/C=C(\C)[O-].[Al]	-0.0169% (inactive)	
C=COCCCl	-0.251% (inactive)	
[N-]=[N+]=[N-]		inactive
CCCC(C)(COC(N)=O)COC(=O)NC(C)C (stereo not given)		inactive
CSc1nc(NC(C)C)nc(NC(C)C)n1		inactive
N#CC(Cl)(Cl)Cl	0.369% (inactive)	
O=Cc1ccccc1	1.49% (inactive)	
BrC(Br)Br	-0.304% (inactive)	
CSc1nnc(C(C)(C)C)c(=O)n1N		inactive
ClCC(Br)CBr (stereo not given)	-0.354% (inactive)	
Oc1ccc(Cl)cc1		inactive
